PubChem BioAssay AID488908 (National Center for Advancing Translational Sciences (NCATS), 2010)
Inconclusive results are not listed. Where a call stands in place of a potency, no number is given. Activity calls are given as the source filed them. Calls come from the whole dose curve; as a rule, active = well fitted inhibition curve with a large enough effect; inconclusive = small, poorly fitted or top-dose-only effect; inactive = flat fitted curve, though single readings scatter.

Assay: Secondary Assay for lipid storage modulators: Cytotoxcity for probe SAR
Details: Drosophila S3 cells viability, CellTiter-Glo luminescence, 24 h, with oleic acid added (1 µL, 400 µM); series mostly up to 46.1 µM
Outline: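 Drosophila S3 embryonic cells, 5,000/well, exposed to compound at several concentrations with 400 uM oleic acid stock added, 24 h at 24 degrees C; viability by CellTiter-Glo luminescence.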

Compound | Potency
COc1ccc(CCNC(=O)c2cc3sccc3n2Cc2ccccc2)cc1OC | inactive
Cc1cc(NC(=O)Nc2ccc(N(C)C)cc2)c2cc(F)cc(F)c2n1 | 12.5 µM (active)
CCOC(=O)C1CCN(C(=O)C2(NC(=O)NCc3ccccc3)CCCCC2)CC1 | inactive
O=C(NC1CCCc2c1cnn2-c1ccc(F)cc1F)c1ccccc1 (centres undefined) | 5.6 µM (active)
O=C(NC1CCCCC1)NC1(C(=O)N2CCCC2)CCCCC1 | inactive
CCOc1ccc(CCNC(=O)c2ccccn2)cc1OCC | inactive
CCOc1ccc(CCNC(=O)C2(c3ccccc3)CC2)cc1OCC | inactive
CCOC(=O)C1CCN(C(=O)C2(NC(=O)Nc3ccccc3Cl)CC2)CC1 | inactive
O=C(NCCc1ccc2c(c1)OCO2)c1cc2sccc2[nH]1 | inactive
O=C(NC1CCCc2c1cnn2-c1ccc(F)cc1F)c1cccs1 (centres undefined) | 8.88 µM (active)
O=C(NC1CCCc2c1cnn2-c1ccc(F)cc1F)c1ccsc1 (centres undefined) | 3.97 µM (active)
O=C(NC1CCCc2c1cnn2-c1ccc(F)cc1F)c1ccc(F)cc1 (centres undefined) | 14.1 µM (active)
Cc1csc(NC(=O)CSc2ncc(-c3ccccc3)n2Cc2ccco2)n1 | inactive
O=C(O)CCc1ccc(NCc2cccc(Oc3ccccc3)c2)cc1 | inactive
Cc1ccc(CC(=O)Nc2nc(-c3cccs3)cs2)cc1 | inactive
CCOc1ccc(CCNC(=O)c2csc(Br)n2)cc1OCC | inactive
O=C(Nc1cccc2nn(-c3ccc(F)cc3)cc12)c1ccccn1 | 12.5 µM (active)
O=C(NC1CCCc2c1cnn2-c1ccc(F)cc1F)c1ccc2cc[nH]c2c1 (centres undefined) | 22.3 µM (active)
CCOC(=O)C1CCN(C(=O)C2(NC(=O)Nc3ccc(F)cc3F)CCCCC2)CC1 | inactive
CCOC(=O)C1CCN(C(C)C(=O)NC(=O)NC2CCCCC2)CC1 (centres undefined) | inactive
O=C(O)c1cccc(-c2noc(-c3ccccc3F)n2)c1 | inactive
COc1ccc(Cl)cc1NC(=O)N1CCN(c2ccccn2)CC1 | inactive
Cc1ccc(-c2cnc(SCC(=O)Nc3nc(C)cs3)n2Cc2ccco2)cc1 | inactive
COc1nc(-c2ccc3c(c2)OCO3)n(-c2ccc(NC(=O)CSc3ccccc3)cc2)n1 | inactive
CCOc1ccc(CCNC(=O)c2cc3sccc3n2Cc2ccc(-n3cncn3)cc2)cc1OCC | inactive
CCn1c(-c2ccc(C)cc2)cnc1SCC(=O)Nc1nc(C)cs1 | inactive
O=C(NC1CCCc2c1cnn2-c1ccc(F)cc1F)c1cccc(=O)[nH]1 (centres undefined) | 2.81 µM (active)
O=C(Cc1cccs1)Nc1nc(-c2ccc(F)cc2)cs1 | inactive
COc1ccc(-c2csc(NC(=O)CSc3nnc(Nc4ccccc4)s3)n2)cc1 | inactive
